Reference: publication PMC12136788
Whole data set: some 5,800 sequences, median “enrichment r” near 0.68, cut for the highest 2% near 11. Only a sample is shown.

T1: UNK ZnF1-6 (called full-length) (human, UniProt Q9C0B0 30-357)
T1 sequence: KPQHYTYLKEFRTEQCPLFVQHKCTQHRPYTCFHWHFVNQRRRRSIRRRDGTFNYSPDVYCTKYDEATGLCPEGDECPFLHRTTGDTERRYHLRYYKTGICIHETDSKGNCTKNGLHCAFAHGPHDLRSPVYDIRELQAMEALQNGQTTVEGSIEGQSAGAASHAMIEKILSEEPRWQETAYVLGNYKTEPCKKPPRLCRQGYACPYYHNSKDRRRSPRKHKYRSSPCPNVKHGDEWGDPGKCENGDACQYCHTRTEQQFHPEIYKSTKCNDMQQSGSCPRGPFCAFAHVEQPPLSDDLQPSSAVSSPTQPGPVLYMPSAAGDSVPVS

B1: chr10:27397735:27399240:-|CDS|ENSG00000182077|control|control|control (ssRNA)
RNA: GGGAGUUCUACAGUCCGACGAUCUCUUCUAGGCUACCCAGUGUUACAAAGUGCAAUUUCAACAAUAAUAGGGGUGUGUGUUUUAGCUGCAGCGAAAGCAUACAUCUUCAGAACAUUUUUUAAGAUUAUGUUUCUUGUUAUGAUCAACAGAGGAUUGAGCAUCA
B2: ENSG00000124766:be:win_3751|3pUTR|ENSG00000124766|bound_else_gene|NA|bound_elsewhere_windowed (ssRNA)
RNA: GGGAGUUCUACAGUCCGACGAUCUUGUACAUUUAAGUCUGUAUUAUAAUAAGCAAAAAGAUUGUGUGUAUGUAUGUUUAAUAUAACAUGACAGGCACUAGGACGUCUGCCUUUUUAAGGCAGUUCCGUUAAGGGUUUUUGUUUCAACAGAGGAUUGAGCAUCA
B3: chr13:45957189:45957298:-|CDS|ENSG00000123200|unk|total|mutant (ssRNA)
RNA: GGGAGUUCUACAGUCCGACGAUCUGUUUUUGUUUUCUUCAAACCGGGCACCAUAAAACAAGCUUACACGAGUGCUCCAAUGGCCGACAAUGAAUUACUUCGAUUGAGUCUUCGGUUAUUUAAGCGGAAGACUACUUGCCAUGCCAACAGAGGAUUGAGCAUCA
B4: chrX:130230552:130230660:-|CDS|ENSG00000056277|unk|total|mutant (ssRNA)
RNA: GGGAGUUCUACAGUCCGACGAUCAUCAGAACGUCCAUGUGAUGAAGACAAGACUGAUUCAGAGACAGGAAAGUUGAUCAUGUCCGUCAAUGAGUUUUAUUAUGGAAGGCAUGAAGGAGUCACUGAGAAAGAGCCAAAGACUUACAACAGAGGAUUGAGCAUCA
B5: ENSG00000107863:be:win_2551|CDS|ENSG00000107863|bound_else_gene|NA|bound_elsewhere_windowed (ssRNA)
RNA: GGGAGUUCUACAGUCCGACGAUCUUAAUUCGCCGUCAGCUCUCACAUGACCACGAAUCUGUUGGCCCUCCUAGCCUGGAUGCUCAGCCCAACUCAAAGACAGAAAGAUCAAAAUCAUAUGAUGAGGGUCUGGAUGAUUACAGACAACAGAGGAUUGAGCAUCA
B6: chr20:57651677:57651767:-|3pUTR|ENSG00000124225|msi1_unk|FALSE|overlapping (ssRNA)
RNA: GGGAGUUCUACAGUCCGACGAUCGUUGAGCUGUGUCUUGAAGGCAAAAGAAAAAAAAUUUCUACAGUAGUCUUUCUUGUUUCUAGUUGAGCUGCGUGCGUGAAUGCUUAUUUUCUUUUGUUUAUGAUAAUUUCACUUAACUUUCAACAGAGGAUUGAGCAUCA
B7: ENSG00000124766:be:win_3701|3pUTR|ENSG00000124766|bound_else_gene|NA|bound_elsewhere_windowed (ssRNA)
RNA: GGGAGUUCUACAGUCCGACGAUCUCAGGUUUAUAGCUGUUGUGUUUAAAAAUUGAAAAAAGUGGAAAACAUCUUUGUACAUUUAAGUCUGUAUUAUAAUAAGCAAAAAGAUUGUGUGUAUGUAUGUUUAAUAUAACAUGACAGCAACAGAGGAUUGAGCAUCA
B8: chr4:1716041:1716142:-|3pUTR|ENSG00000168936|msi1|total|mutant (ssRNA)
RNA: GGGAGUUCUACAGUCCGACGAUCAGGCUUCCCCGAGCGCUCAGCAGGUGAAGGCAGCAGGGGCCAUGGCCGGGAGCCAGGCCCCGCUUUGAACUGAGUUUCAAGGGCUGCCAAAGAGGGGCAGUGGGUUGGGGUUGUUUUUACCAACAGAGGAUUGAGCAUCA
B9: chr6:158785413:158785514:-|CDS|ENSG00000092820|msi1|FALSE|unique (ssRNA)
RNA: GGGAGUUCUACAGUCCGACGAUCGAGCUCAUCCAGGACAUCACCCAGAAACUUUUCUUCCUCCAAGUGAAGGAAGGAAUCCUUAGCGAUGAGAUCUACUGCCCCCCUGAGACUGCCGUGCUCUUGGGGUCCUACGCUGUGCAGCAACAGAGGAUUGAGCAUCA
B10: chr10:113876644:113876745:+|CDS|ENSG00000196865|msi1|total|mutant (ssRNA)
RNA: GGGAGUUCUACAGUCCGACGAUCGGUUAAUGAUGCAGAUGCCAGCCUUUGGCAAGAACCCGAAGUUUCCUGCUGGCCAACUCCCGUCAUACUUGGACCUCGUGGAAACAUGUUGUUUUCUUUGAUUGGAGAGGGACACAAAGACAACAGAGGAUUGAGCAUCA
B11: chr1:212686416:212686790:-|three_prime_utr|ENSG00000123685|control|control|control (ssRNA)
RNA: GGGAGUUCUACAGUCCGACGAUCUUGUGCAGAUCCAGCAUGGAGGCCACCCUCAGGAGUGACUUCUCAUCCACCCUGGCAGCUAGUAGGUUCUGCUGUUAUGCAGAGCCAUUUCCUCUAGAAUUUGGAUAAUAAAGAUGCUUACAACAGAGGAUUGAGCAUCA
B12: ENSG00000184117:stop:overlap|stop_codon|ENSG00000184117|stop_codon|NA|stop_codon (ssRNA)
RNA: GGGAGUUCUACAGUCCGACGAUCUGGGCAACUGGAACACGUGGUAUGGGGAGCAGGACCAGGCAGGUCAUUCCUGGUUUUGGUAGAUUUCUAUCCAUACAGUACUUUUGCCAUUUCCUUUGGGAAAAAGACCUUUAAACCAUACAACAGAGGAUUGAGCAUCA
B13: chr20:32237940:32238012:+|3pUTR|ENSG00000101346|msi1_unk|total|mutant (ssRNA)
RNA: GGGAGUUCUACAGUCCGACGAUCUUUCAAAGAUACAAAUAUUUACACCGUUUUAAUCAUGUAAUAUAUACAAUUUAAUGUCCCCGUGUUUUACUUAACCGUGUAUCAUGUUUUCCCUGUUGGUAUGCCGCCUGGAUAAAUGCUCAACAGAGGAUUGAGCAUCA
B14: chr4:152882748:152882856:+|CDS|ENSG00000164144|unk|FALSE|unique (ssRNA)
RNA: GGGAGUUCUACAGUCCGACGAUCCAGAAACUGCUGGCUAAAAAUGGAGAGACUCUUCUUGGGGCCAUUAAUUUUUUCAUUGCUAGUGUGAACACUUUGGUGAAUAAAACCAUUGAAGAUACAUUAAUGACUGUGAAACAGUAUCAACAGAGGAUUGAGCAUCA
B15: chrX:13662881:13662996:+|CDS|ENSG00000176896|unk|total|mutant (ssRNA)
RNA: GGGAGUUCUACAGUCCGACGAUCUCGAAUUCUCUGUCUUCCCAAGACGUUGCAAAACUCAGUGAAAUGAUUGUGCCUGAAAACCGAGCCAUUCAAUUGAAACCUAAGGAAGAGCAUUUUGGGGAUGGUGACCCUGAAUCCACUCAACAGAGGAUUGAGCAUCA
B16: chr10:116672031:116672132:-|3pUTR|ENSG00000165868|msi1|total|mutant (ssRNA)
RNA: GGGAGUUCUACAGUCCGACGAUCCCUUUCCUGCCUUGCAUUAAUGCUAUCUCCCUGUGUACUGUUUCUCUUAAAUGAGCAGACCGAAAUCUGCAGUGUUGGCAGACCGGUGAUGGAGAGGAUGAUAAUUUUAUCUUCUGGCCACAACAGAGGAUUGAGCAUCA
B17: chr2:121605696:121605828:-|CDS|ENSG00000074054|unk|FALSE|unique (ssRNA)
RNA: GGGAGUUCUACAGUCCGACGAUCGAUAGACUAUUUCUCAGACAAACAGAAGUCUGCUGACCUUGAGCAUGACCAGACCAUGUUAGAUAAACUUGUGGAUGGACUUGCUACCUCUUGGGUGAACUCUAGCAAUUACAAGGUAAGCAACAGAGGAUUGAGCAUCA
B18: chr17:64498535:64498649:-|3pUTR|ENSG00000108654|unk|FALSE|unique (ssRNA)
RNA: GGGAGUUCUACAGUCCGACGAUCUUAAACUGAGGCUUUAAUUGAUGUUAAUGCCUUAUGUCAAAUGUAAAGUUAGAAUUUGCUAGGGCUGGGAUAGGGAGUGAUAUUUCUAGGACUUAGACAUUGAAAACUAAUUCAGCCUGUCAACAGAGGAUUGAGCAUCA
B19: ENSG00000124766:be:win_2101|3pUTR|ENSG00000124766|bound_else_gene|NA|bound_elsewhere_windowed (ssRNA)
RNA: GGGAGUUCUACAGUCCGACGAUCUGCCCCCUCUGCAGCCGGAGGAGGAGAUGUUGAGGGGAGGAGGCCAGCCAGUGUGACCGGCGCUAGGAAAUGACCCGAGAACCCCGUUGGAAGCGCAGCAGCGGGAGCUAGGGGCGGGGGCAACAGAGGAUUGAGCAUCA
B20: chr4:75812186:75812332:+|CDS|ENSG00000138768|unk|total|mutant (ssRNA)
RNA: GGGAGUUCUACAGUCCGACGAUCAGAGCAGCUGGAUUCAUCUAACCGUACCAUUGCCAUUUUACAAACUGAGAAAGACAAACCCGAGUUGGAAAUUACAGAUUCUAAAAAAGAACAAGAUGAUCUCUUGGUGCUCUUGGCCGACAACAGAGGAUUGAGCAUCA
B21: ENSG00000198589:be:win_7451|CDS|ENSG00000198589|bound_else_gene|NA|bound_elsewhere_windowed (ssRNA)
RNA: GGGAGUUCUACAGUCCGACGAUCUGAGUCCAUUGAUGUUCACAGACAAAGCCCAGCAGGAUGUUAUCAUGGUCCUCAAGUUUCCCUCCAACUCCCCUGUUACUCACGUGGCAGCCAACACCCAGCCUGGUUUGGCAACUCCCGCAACAGAGGAUUGAGCAUCA
B22: chr4:75597091:75597192:-|CDS|ENSG00000138769|unk|total|mutant (ssRNA)
RNA: GGGAGUUCUACAGUCCGACGAUCUAUAAACUAUUUAAAAUAAAAGGCUCAAAAAUUGAUGGAGAAAAAGCUGAAAAAGGCAACCGAGCUUCAAAUGCCAGCUGUCUCCAUGACAGCCGGACAAGCCACAACAAAACCGUGCCUCAACAGAGGAUUGAGCAUCA

The binders below were run against T1, UNK ZnF1-6 (called full-length) (assay: nsRBNS (natural sequence RNA bind-n-seq); RBNS binding buffer (assumed for nsRBNS): 25 mM Tris pH 7.5, 150 mM KCl, 3 mM MgCl2, 0.01% Triton X-100, 500 ug/ml BSA, 20 U/ml SUPERase-In, 4 C; UNK is unkempt and MSI1 is Musashi-1; names of the RNAs are library labels; protein concentration not given here; high values mean tight binding).

| Binder | binding signal [enrichment R] |
| --- | --- |
| B1 | 0.38 |
| B2 | 0.359 |
| B3 | 0.325 |
| B4 | 0.608 |
| B5 | 0.436 |
| B6 | 1.22 |
| B7 | 0.65 |
| B8 | 0.696 |
| B9 | 0.521 |
| B10 | 0.577 |
| B11 | 0.63 |
| B12 | 0.898 |
| B13 | 0.548 |
| B14 | 0.365 |
| B15 | 0.441 |
| B16 | 0.548 |
| B17 | 0.726 |
| B18 | 0.878 |
| B19 | 1.41 |
| B20 | 0.434 |
| B21 | 0.743 |
| B22 | 0.872 |
